Here are results for 98 compounds from PubChem BioAssay AID1347165 (National Center for Advancing Translational Sciences (NCATS), 2019).

The structures appear in SMILES notation. Among all 220,000 compounds or so, about 5,700 (2.6%) were called active. Another 18% or so got no clear call; they are omitted. Calls come from the whole dose curve; as a rule, active = well fitted inhibition curve with a large enough effect; inconclusive = small, poorly fitted or top-dose-only effect; inactive = no such curve, though single readings can be large or run the other way. The entries come from a sample that favours actives as a whole. Where a call stands in place of a potency, no number is given.
Potency is the fitted concentration of half-maximal effect.

Lysine-specific demethylase 5B (Homo sapiens), sequence (Q9UGL1 whole entry, looked up): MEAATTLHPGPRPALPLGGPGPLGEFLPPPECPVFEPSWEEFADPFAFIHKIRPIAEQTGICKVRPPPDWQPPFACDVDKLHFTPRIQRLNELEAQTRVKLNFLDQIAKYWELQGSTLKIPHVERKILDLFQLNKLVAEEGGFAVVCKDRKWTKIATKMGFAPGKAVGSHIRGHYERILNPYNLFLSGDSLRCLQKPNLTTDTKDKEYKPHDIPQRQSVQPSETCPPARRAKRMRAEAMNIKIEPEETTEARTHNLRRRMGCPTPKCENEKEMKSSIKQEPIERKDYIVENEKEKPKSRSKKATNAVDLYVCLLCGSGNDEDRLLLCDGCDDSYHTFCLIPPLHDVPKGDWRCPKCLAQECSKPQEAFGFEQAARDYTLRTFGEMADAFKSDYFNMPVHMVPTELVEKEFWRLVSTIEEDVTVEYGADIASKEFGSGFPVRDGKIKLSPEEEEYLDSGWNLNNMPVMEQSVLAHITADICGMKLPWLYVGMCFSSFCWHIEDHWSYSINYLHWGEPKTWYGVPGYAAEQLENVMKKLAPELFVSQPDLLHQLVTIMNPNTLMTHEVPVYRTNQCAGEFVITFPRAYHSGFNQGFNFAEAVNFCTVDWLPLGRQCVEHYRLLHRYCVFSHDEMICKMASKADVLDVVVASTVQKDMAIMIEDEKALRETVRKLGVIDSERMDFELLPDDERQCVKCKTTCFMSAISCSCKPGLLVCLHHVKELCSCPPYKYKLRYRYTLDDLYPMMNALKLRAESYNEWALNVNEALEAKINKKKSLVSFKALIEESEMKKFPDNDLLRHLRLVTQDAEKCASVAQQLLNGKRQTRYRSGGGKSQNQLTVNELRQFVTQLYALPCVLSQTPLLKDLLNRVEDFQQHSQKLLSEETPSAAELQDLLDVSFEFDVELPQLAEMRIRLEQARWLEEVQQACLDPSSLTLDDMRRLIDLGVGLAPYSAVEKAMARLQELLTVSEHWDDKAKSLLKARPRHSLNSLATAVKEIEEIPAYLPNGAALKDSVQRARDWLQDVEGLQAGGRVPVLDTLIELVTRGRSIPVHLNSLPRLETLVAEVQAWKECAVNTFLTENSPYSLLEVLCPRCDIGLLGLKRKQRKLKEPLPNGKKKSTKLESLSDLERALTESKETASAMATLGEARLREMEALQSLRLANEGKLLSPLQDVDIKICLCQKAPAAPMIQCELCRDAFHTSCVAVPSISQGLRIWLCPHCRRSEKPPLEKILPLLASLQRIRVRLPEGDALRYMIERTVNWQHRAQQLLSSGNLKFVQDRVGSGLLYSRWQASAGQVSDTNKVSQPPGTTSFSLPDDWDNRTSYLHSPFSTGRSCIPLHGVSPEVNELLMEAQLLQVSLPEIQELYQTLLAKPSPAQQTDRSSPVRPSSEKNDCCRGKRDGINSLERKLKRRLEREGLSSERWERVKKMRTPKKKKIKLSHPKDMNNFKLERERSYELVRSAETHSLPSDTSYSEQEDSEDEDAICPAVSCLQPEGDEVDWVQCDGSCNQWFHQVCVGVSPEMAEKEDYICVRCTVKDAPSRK

In the test the target is Lysine-specific demethylase 5B (Homo sapiens) (UniProt Q9UGL1). In words: Primary screen for KDM5B Histone Demethylases FDH-coupled qHTS. Note: nearly all actives have a fitted effect of over 70% in size. The conditions noted are these: FDH-coupled NADH fluorescence (FDH is formaldehyde dehydrogenase); series mostly up to 57.7 µM. In short, it runs like this:
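Here, H3K4me3 peptide (12.5 µM in substrate mix) is demethylated by KDM5BΔAP, 200 nM final, after 10 min compound exposure. Formaldehyde product is coupled through FDH (0.25 U/mL in mix) to NADH fluorescence; 30-min ΔRFU feeds dose-response curves.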
A general note: qHTS replaces the single test concentration by a dilution series.
`O=C(c1ccsc1)N1CCN(c2nnc3ccc(C(F)(F)F)cn23)CC1`: the Potency result was “inactive”.
The result for `O=C(Nc1ccccc1F)c1ccc2c(c1)n(Cc1ccccc1)c(=O)c1ccnn12` reads 31.6 µM (active); that for `COc1cccc(N(CC(=O)NC2CCCC2)C(=O)Cn2nnc(-c3ccc(C)o3)n2)c1`, “inactive”; that for `O=C(NCc1ccc(F)cc1F)c1nnn2c1COC(c1ccc(Br)cc1)C2` (stereo not drawn), “inactive”.
The result for `CC(NC(=O)c1ccco1)c1ccc(-c2ccccc2)cc1` (stereo not drawn) reads “inactive”; that for `COc1ccc(CNC(=O)CN(Cc2ccccc2Cl)C(=O)c2csnn2)cc1`, “inactive”.
The result for `O=C(NCc1nnc2cc(-c3nc(C4CC4)no3)ccn12)c1ccc(F)cc1Cl` reads 28.2 µM (active); that for `CC1CCCN(CC(=O)Nc2cc(Cl)ccc2Oc2ccccc2)C1` (stereo not drawn), “inactive”.
For the compound `COCCNc1ncccc1-c1noc([C@@H]2CCCN2Cc2ccc3c(c2)OCO3)n1`, the Potency is 31.6 µM (active).
In the case of `CCOC(=O)C1CCN(CC(O)c2cccc(C(F)(F)F)c2)CC1` (stereo not drawn), the Potency entry was “inactive”.
Under `Cn1c(=O)[nH]c(=O)c2c1nc(N1CCN(Cc3ccccc3Cl)CC1)n2Cc1ccc(F)cc1` stands “inactive”.
Under `CCOC(=O)c1ccoc1CN1CCCC(O)C1` (stereo not drawn) stands “inactive”; under `O=C1CC(c2noc(-c3ccc(F)c(Cl)c3)n2)CN1c1ccc(F)cc1` (stereo not drawn), “inactive”.
Under `C=CCNC(=O)N1CC[C@@H](CC(=O)O)[C@@H](CC2=NCCc3ccc(C)cc32)C1` stands “inactive”; under `Nc1nc2c(s1)C(c1ccccc1)CC(=O)N2` (stereo not drawn), 28.2 µM (active); under `COC(=O)c1cccc(NC(=O)N2CCC3(CCC(=O)N(Cc4ccccc4)CC3)CC2)c1`, “inactive”.
In the case of `Cc1cccc(NC(=O)CSCC(=O)Nc2nnc(C3CC3)s2)c1`, the Potency result is “inactive”.
Under `CC(=O)N[C@H]1CN(c2cncc(C(=O)N3CCCC3)n2)C[C@@H]1C1CC1` stands 28.2 µM (active); under `COc1ccccc1N1CCN(C(=O)c2ccccc2-c2ncc[nH]2)CC1=O`, “inactive”; under `O=C(CCOc1ccc(Cl)cc1)N1CCC(c2nnc3n2CCC3)CC1`, “inactive”.
The result for `O=C(/C=C/c1ccccc1)Nc1cccc2c1CCCC2` reads “inactive”.
For `Oc1c(-c2ccccc2)nc2sc3c(c2c1-c1ccccc1)CCCC3`, the Potency result was “inactive”.
The result for `O=C(NC1CCN(c2cc(-c3ccc(F)cc3)[nH]n2)C1)c1cc2ccccc2[nH]1` (stereo not drawn) reads 8.91 µM (active).
For the compound `N#CC1CCN(C(=O)c2nc(-c3ccc(Cl)cc3)c3ccccn23)CC1`, the Potency is 25.1 µM (active).
Under `O=C(c1ccnc(-c2nnc3ccc(N4CCOCC4)nn23)c1)N1CCCCC1` stands “inactive”; under `Cc1[nH]c2ccccc2c1C(=O)COc1ccc(C(N)=O)cc1`, “inactive”; under `Cc1ccccc1C(=O)NCc1c[nH]c2ncccc12`, “inactive”.
Take `Cc1c(-c2ccccc2)nc2ccccc2c1C(=O)OCC(N)=O`: the Potency result was “inactive”.
The result for `COc1ccc(C(=O)N[C@H](c2cnn(C)c2)C2CC(O)C2)c(F)c1F` (stereo partly drawn) reads “inactive”; that for `O=C(NCC1Cn2cccc2C(=O)N1Cc1ccccc1)c1ccco1` (stereo not drawn), “inactive”.
Under `O[C@@H]1C[C@@H](c2nc(-c3ccc4c(c3)OCO4)no2)N(Cc2ccc(-c3ccccn3)cc2)C1` stands 25.1 µM (active); under `COc1ccc(-c2noc(CCC(=O)Nc3ccn(C)n3)n2)cc1`, “inactive”; under `CN(CC(=O)NCc1ccc(F)cc1)C(=O)c1ccc2c(c1)nnn2C`, “inactive”.
With `Cc1nn(CC(=O)NC(C)(C)C)c(C)c1S(=O)(=O)N1CCCC(C(=O)N2CCC(C)CC2)C1` (stereo not drawn), the Potency entry was “inactive”.
The result for `CNC(=O)c1cccc(-c2cnc3[nH]cc(CC(=O)NCc4cccc(F)c4)c3c2)c1` reads “inactive”; that for `CCS(=O)(=O)N1CCC(NS(=O)(=O)c2ccsc2C(=O)OC)CC1`, “inactive”.
Under `CNC(=O)C(C)(C)N1CCC[C@H]1C(=O)N(C)Cc1ccccc1` stands “inactive”.
Consider `COc1ccccc1C(=O)NCCC(=O)N(C)Cc1cccnc1`, for which the Potency result was “inactive”.
Turning to `O=C(c1cccc2[nH]ccc12)N1C[C@@H](CO)[C@H](c2ccccn2)C1`, the Potency is 17.8 µM (active).
Under `COc1nccnc1NC1CCN(C(=O)CCc2c(C)noc2C)CC1` stands 31.6 µM (active).
The result for `COc1ccccc1C(=O)N1CCN(c2cc(C(F)(F)F)ncn2)CC1` reads “inactive”; that for `CC(Sc1ncnc2nc[nH]c12)C(=O)NCc1ccc(Cl)c(Cl)c1` (stereo not drawn), “inactive”.
Turning to `CC(C(=O)N1CCc2ccccc21)N(C)CC(=O)Nc1ccc(F)cc1` (stereo not drawn), the Potency entry was “inactive”.
For the compound `COc1ccc(C)cc1CN1CCN(C(=O)Nc2cccc(C)c2)CC1`, the Potency result is “inactive”.
The result for `COc1ccc(CNc2nc3c(c(=O)[nH]c(=O)n3C)n2Cc2ccccc2)cc1` reads “inactive”; that for `CCc1ccc(C(=O)Nc2ccccc2O)o1`, “inactive”.
The result for `Oc1ccccc1CN1C[C@H](O)C[C@H]1c1nc(Cc2ccc(F)cc2Cl)no1` reads “inactive”; that for `Cc1ccc2[nH]cc(CCNC(=O)c3ccc(F)c(F)c3)c2c1`, “inactive”.
The result for `COc1ccc(Nc2cnc3ccc(-c4ccc(OC)nc4)nn23)cc1` reads “inactive”; that for `Cc1nn(C)cc1CNC(=O)c1cc2nc(-c3ccc(Cl)s3)cc(C(F)(F)F)n2n1`, “inactive”.
Regarding `COc1ccc(CNC(=O)c2ccc3c(c2)nc2n3CCOC2)c(OC)c1`, the Potency result is “inactive”.
The result for `COc1cccc(CN2Cc3nc(Nc4cccc(F)c4)ccc3OCC2=O)c1` reads 28.2 µM (active); that for `CN1C[C@@H](NC(=O)c2ccc(C(C)(C)C)cc2)C[C@H]1c1nc(-c2ccc3ccccc3c2)no1`, 25.1 µM (active).
With `COCC1CN(C(C)=O)CC12CCN(C(=O)NCc1cccc(OC)c1)CC2` (stereo not drawn), the Potency result was “inactive”.
Under `O=[N+]([O-])c1cccc(-c2noc([C@@H]3C[C@@H](O)CN3Cc3cccc(OC(F)(F)F)c3)n2)c1` stands “inactive”; under `OCCCSc1nnc(-c2c[nH]c3ccccc23)n1C1CC1`, “inactive”; under `Cc1ccc(NC(=O)N2CCC(OC3CCN(S(C)(=O)=O)CC3)CC2)cc1F`, “inactive”.
Under `Cc1nc2cc(NC(=O)c3cccc(S(=O)(=O)Nc4ccc(SC(F)F)cc4)c3)ccc2o1` stands “inactive”.
Under `Cc1ccc(C)c(NC(=O)C(c2ccccc2)n2cnc3c2c(=O)n(C)c(=O)n3C)c1` (stereo not drawn) stands “inactive”; under `COc1cc(F)ccc1-c1ccnc2nc(C(C)C)nn12`, 28.2 µM (active); under `COc1ncccc1-c1cnc2[nH]cc(CC(=O)N(C)Cc3ccccc3)c2c1`, 28.2 µM (active).
For the compound `COc1ccc2cc(C(=O)NCC3CCCO3)[nH]c2c1` (stereo not drawn), the Potency entry was “inactive”.
The result for `Cc1ccccc1NC(=O)C1CC(=O)Nc2nc(SCc3ccccc3)nn21` (stereo not drawn) reads “inactive”; that for `COc1ccc2c(c1)OCC(C(=O)N1CCCN(c3ncccn3)CC1)C2` (stereo not drawn), 25.1 µM (active); that for `CC1CCN(c2nc3c(c(=O)n(C)c(=O)n3C)n2CC(=O)c2ccc(Br)cc2)CC1`, “inactive”.
The result for `CCc1ccc(CCC(=O)NC)cc1` reads “inactive”.
Under `O=C(Cn1ncn2nc(-c3cccs3)cc2c1=O)N1CCCCCC1` stands “inactive”; under `O=S(=O)(c1ccc(Cl)cc1)c1nc(-c2ccco2)oc1N1CCCCC1`, “inactive”; under `CN(C)C[C@@H]1CN(S(C)(=O)=O)C[C@H]1NC(=O)c1nn(C)c2ccccc12`, 28.2 µM (active).
Turning to `Cc1cccc(C(=O)N2CCN(S(=O)(=O)N3CCCCC3)CC2)c1`, the Potency result was “inactive”.
Under `O=C(OCc1ccc(F)cc1)c1cnc2ccccc2n1` stands “inactive”; under `Cc1cccc(OCc2nn3c(CN4CCOCC4)nnc3s2)c1`, “inactive”.
On to `CC(NC(=O)c1ccc(SC(F)(F)F)cc1)c1ccccn1` (stereo not drawn), for which the Potency result is “inactive”.
The result for `O=C1CCN(C(=O)c2ccc3ccccc3n2)CCCCCCN1` reads “inactive”; that for `COc1ccc(C(=O)C(C)OC(=O)c2nn(C)c(=O)c3ccccc23)cc1` (stereo not drawn), “inactive”; that for `CC(C)C(=O)NC(Nc1ccccc1Cl)(C(F)(F)F)C(F)(F)F`, “inactive”.
The result for `COc1ccc(NC(=O)Cc2c(C)c3ccc(O)cc3oc2=O)cc1` reads “inactive”; that for `CC(CC#N)NC(=O)c1cc2ccccc2cc1NC(=O)OC(C)(C)C` (stereo not drawn), “inactive”.
The result for `CC1(c2cccnc2)N(CCOc2ccccc2)C(=O)OC12CCN(C(=O)c1cccc(Cl)c1)CC2` (stereo not drawn) reads “inactive”; that for `Oc1ccc(-c2ccc(-c3nc(CCc4ccccc4)no3)cn2)cc1`, 25.1 µM (active).
On to `O=C(c1cccc(Cl)c1)N1CCc2nc(C3CC3)nc(-c3ccc(Cl)cc3)c2C1`, for which the Potency result was “inactive”.
Under `Cc1ccc(C)n1-c1nnc(N2CCC(C(=O)NCc3ccccc3Cl)CC2)s1` stands “inactive”.
On to `CC(C)NC(=O)C1CCc2nnc(CNC(=O)c3ccc(Cl)cc3Cl)n21` (stereo not drawn), for which the Potency result is “inactive”.
On to `CCC1CCc2c(sc(NC(=O)C(CC)CC)c2C#N)C1` (stereo not drawn), for which the Potency entry was “inactive”.
For `Cn1cc([C@@H](NC(=O)CCc2cn3ccccc3n2)C2CC(O)C2)cn1` (stereo partly drawn), the Potency is 31.6 µM (active).
Under `O=C(O)c1ccc(C(=O)C2CCCCC2C(=O)O)cc1` (stereo not drawn) stands “inactive”; under `O=C(NCCc1nc2ccccc2[nH]1)c1ccc(N2CCCN(Cc3ccccc3)C2=O)cc1`, “inactive”; under `CC(C)N(C(=O)c1ccc(-c2ccccc2F)cc1)C(C)C`, “inactive”.
The result for `CN(C)C(=O)c1n[nH]c2c1CN(C(=O)c1cccc(C(F)(F)F)c1)CC2` reads “inactive”; that for `CCNC(=O)Nc1ccc(S(=O)(=O)Nc2cnc(C)nc2C)cc1`, “inactive”; that for `O=C1COc2ccc(Nc3ccccc3F)nc2CN1Cc1ccccc1F`, 35.5 µM (active).
Under `O=C(c1cnc(N2CCCCC2)c2ccccc12)N1CCN(c2ccccn2)CC1` stands “inactive”; under `COc1ccc(CC(=O)NC2CCN(c3cc(-c4ccccc4)[nH]n3)CC2)cc1`, “inactive”; under `N#Cc1cccc(C2CCN(C(=O)C3CCN(C(=O)C4CC4)CC3)CC2)c1`, “inactive”.
For `Cc1ccc(CN2CCC(Oc3cnc4c(ccn4CCN[S+](C)(=O)[O-])c3)CC2)c(F)c1`, the Potency is 31.6 µM (active).
Under `CCOc1cccc2cc(-c3cc(=O)oc4cc(OC(=O)N5CCOCC5)ccc34)c(=O)oc12` stands “inactive”; under `COc1ccc(-c2nc(CN3CCCC3c3nnc4ccccn34)co2)cc1` (stereo not drawn), “inactive”.
With `CNc1nc(C(=O)NCc2ccc3[nH]c(-c4ccc(F)cc4)c(C)c3c2)cs1`, the Potency is 5.62 µM (active).
